Measurements published in PubChem BioAssay AID1159580 (chemical genetic matrix, 2015).
Hit rate of the full screen: of about 5,500 compounds, about 2,000 (36%) were called active. Another 18% or so got no clear call; they are omitted. Rule as the data show it: active = normalized growth mostly below about 0.91 (no sharp cut-off); inconclusive = no clear call, values can overlap the other calls; inactive = mostly above about 0.92. Some of the results follow.

Experiment: chemical genetic growth profiling, strain panel (AID 1159580);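 also: tested at 20 µM; growth read once vehicle control cultures reached saturation at 30 °C; 1 = growth at the plate median or of vehicle wells; lower values mean less growth of the strain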
Details: growth OD

Measured: normalized growth

C[C@H]1[C@H](C)CC[C@]2(CO)CC[C@]3(C)C(=CCC4[C@@]5(C)CC[C@H](O)C(C)(C)C5CC[C@]43C)[C@H]12 (some centres not stated)
inactive: S. cerevisiae deletion strains, locus YKL009W, strain mrt4, hits give low values 1.01 | S. cerevisiae deletion strains, locus YKL068W, hits give low values 1.02 | S. cerevisiae deletion strains, locus YKL085W, strain MDH1 (second series), hits give low values 1.04 | S. cerevisiae deletion strains, locus YKL085W, strain MDH1, hits give low values 1.04 | S. cerevisiae deletion strains, locus YKL160W, strain elf1, hits give low values 0.995 | S. cerevisiae deletion strains, locus YKL190W, strain CNB1, hits give low values 1.01 | S. cerevisiae deletion strains, locus YKR001C, strain vps1, hits give low values 1.03 | S. cerevisiae deletion strains, locus YKR026C, strain gcn3, hits give low values 0.997 | S. cerevisiae deletion strains, locus YKR091W, strain srl3, hits give low values 0.988 | S. cerevisiae deletion strains, locus YLL001W, strain dnm1, hits give low values 1.01 | S. cerevisiae deletion strains, locus YLL026W, hits give low values 1.01 | S. cerevisiae deletion strains, locus YLL041C, strain sdh2, hits give low values 1 | S. cerevisiae deletion strains, locus YLR027C, strain aat2, hits give low values 0.976 | S. cerevisiae deletion strains, locus YLR039C, strain RIC1, hits give low values 1.08 | S. cerevisiae deletion strains, locus YLR058C, strain SHM2, hits give low values 1.02 | S. cerevisiae deletion strains, locus YLR102C, strain apc9, hits give low values 1.02 | S. cerevisiae deletion strains, locus YLR113W, strain HOG1, hits give low values 0.967 | S. cerevisiae deletion strains, locus YLR221C, strain rsa3, hits give low values 0.986 | S. cerevisiae deletion strains, locus YLR258W, strain gsy2, hits give low values 0.989 | S. cerevisiae deletion strains, locus YLR262C, strain YPT6 (second series), hits give low values 1.04 | S. cerevisiae deletion strains, locus YLR262C, strain YPT6, hits give low values 1.08 | S. cerevisiae deletion strains, locus YLR268W, strain sec22, hits give low values 1.03 | S. cerevisiae deletion strains, locus YLR320W, strain mms22, hits give low values 0.987 | S. cerevisiae deletion strains, locus YLR330W, strain CHS5, hits give low values 1.01 | S. cerevisiae deletion strains, locus YLR342W, strain FKS1 (second series), hits give low values 1 | S. cerevisiae deletion strains, locus YLR342W, strain FKS1, hits give low values 0.989 | S. cerevisiae deletion strains, locus YLR357W, strain rsc2, hits give low values 0.999 | S. cerevisiae deletion strains, locus YLR370C, strain arc18, hits give low values 1 | S. cerevisiae deletion strains, locus YLR371W, strain rom2, hits give low values 1.03 | S. cerevisiae deletion strains, locus YLR384C, strain iki3, hits give low values 0.974 | S. cerevisiae deletion strains, locus YLR418C, strain cdc73, hits give low values 1.03 | S. cerevisiae deletion strains, locus YML016C, strain PPZ1, hits give low values 1.02 | S. cerevisiae deletion strains, locus YML032C, strain rad52, hits give low values 1.02 | S. cerevisiae deletion strains, locus YML120C, strain ndi1, hits give low values 0.988 | S. cerevisiae deletion strains, locus YML124C, strain tub3, hits give low values 1.03 | S. cerevisiae deletion strains, locus YMR058W, strain fet3, hits give low values 1 | S. cerevisiae deletion strains, locus YMR078C, strain ctf18, hits give low values 1.03 | S. cerevisiae deletion strains, locus YMR125W, strain sto1, hits give low values 1.01 | S. cerevisiae deletion strains, locus YMR129W, hits give low values 0.988 | S. cerevisiae deletion strains, locus YMR205C, strain PFK2, hits give low values 0.98 | S. cerevisiae deletion strains, locus YMR223W, strain ubp8, hits give low values 1.02 | S. cerevisiae deletion strains, locus YMR231W, strain pep5, hits give low values 1 | S. cerevisiae deletion strains, locus YMR263W, strain SAP30, hits give low values 1.01 | S. cerevisiae deletion strains, locus YMR307W, strain GAS1, hits give low values 1.06 | S. cerevisiae deletion strains, locus YNL067W, strain RPL9B, hits give low values 1.01 | S. cerevisiae deletion strains, locus YNL071W, strain lat1, hits give low values 0.995 | S. cerevisiae deletion strains, locus YNL183C, strain NPR1, hits give low values 0.967 | S. cerevisiae deletion strains, locus YNL209W, strain ssb2, hits give low values 0.988 | S. cerevisiae deletion strains, locus YNL233W, strain BNI4, hits give low values 1.01 | S. cerevisiae deletion strains, locus YNL248C, strain rpa49, hits give low values 1 | S. cerevisiae deletion strains, locus YNL250W, strain rad50, hits give low values 1.04 | S. cerevisiae deletion strains, locus YNL271C, strain bni1, hits give low values 1.02 | S. cerevisiae deletion strains, locus YNL298W, strain CLA4, hits give low values 1.01 | S. cerevisiae deletion strains, locus YNL307C, strain MCK1, hits give low values 1.04 | S. cerevisiae deletion strains, locus YNL322C, strain KRE1 (second series), hits give low values 0.99 | S. cerevisiae deletion strains, locus YNR049C, strain mso1, hits give low values 0.99 | S. cerevisiae deletion strains, locus YNR052C, strain pop2, hits give low values 1.01 | S. cerevisiae deletion strains, locus YOL006C, strain TOP1, hits give low values 1.07 | S. cerevisiae deletion strains, locus YOL012C, strain htz1 1.12 | S. cerevisiae deletion strains, locus YOL147C, strain pex11, hits give low values 1.02 | S. cerevisiae deletion strains, locus YOR001W, strain rrp6, hits give low values 0.946 | S. cerevisiae deletion strains, locus YOR061W, strain CKA2, hits give low values 1.01 | S. cerevisiae deletion strains, locus YOR069W, strain VPS5, hits give low values 1.01 | S. cerevisiae deletion strains, locus YOR070C, strain gyp1, hits give low values 0.975 | S. cerevisiae deletion strains, locus YOR080W, strain dia2, hits give low values 0.992 | S. cerevisiae deletion strains, locus YOR083W, strain WHI5, hits give low values 0.995 | S. cerevisiae deletion strains, locus YOR106W, strain vam3, hits give low values 1.01 | S. cerevisiae deletion strains, locus YOR136W, strain idh2, hits give low values 1.03 | S. cerevisiae deletion strains, locus YOR144C, strain elg1, hits give low values 1.02 | S. cerevisiae deletion strains, locus YOR184W, strain ser1, hits give low values 1.01 | S. cerevisiae deletion strains, locus YOR231W, strain MKK1, hits give low values 0.996 | S. cerevisiae deletion strains, locus YOR265W, strain rbl2, hits give low values 0.986 | S. cerevisiae deletion strains, locus YOR270C, strain vph1, hits give low values 0.984 | S. cerevisiae deletion strains, locus YOR290C, strain snf2, hits give low values 0.998 | S. cerevisiae deletion strains, locus YOR316C, strain cot1, hits give low values 1.03 | S. cerevisiae deletion strains, locus YPL051W, strain arl3, hits give low values 0.998 | S. cerevisiae deletion strains, locus YPL078C, strain atp4, hits give low values 0.993 | S. cerevisiae deletion strains, locus YPL106C, strain sse1, hits give low values 1.09 | S. cerevisiae deletion strains, locus YPL240C, strain hsp82, hits give low values 1.01 | S. cerevisiae deletion strains, locus YPL241C, strain CIN2, hits give low values 0.995 | S. cerevisiae deletion strains, locus YPL256C, strain CLN2, hits give low values 1.07 | S. cerevisiae deletion strains, locus YPR119W, strain clb2, hits give low values 1.03 | S. cerevisiae deletion strains, locus YPR141C, strain kar3, hits give low values 1.04 | S. cerevisiae deletion strains, locus YPR163C, strain tif3, hits give low values 1.03 | S. cerevisiae deletion strains, locus YPR167C, strain met16, hits give low values 1.02 | S. cerevisiae deletion strains, strain wtn01, hits give low values 1.01 | S. cerevisiae strains, strain wild type, hits give low values 1
